High-throughput results as filed in PubChem BioAssay.
KB-3-1 cytotox = qHTS assay for MDR1-selective chemotherapeutics: Primary screen using the parental adenocarcinoma cell KB-3-1; KB-3-1 viability, CellTiter-Glo ATP luminescence, 72 h; Potency, µM (doses to about 46.1 µM), actives largely listed as cytotoxic; hit rate 1.4% among 400,000; AID 1347075, 2019; note: potency is the fitted concentration of half-maximal effect; % is set by controls: 0 for no effect and ±100 for the full control effect; nearly all actives have a fitted effect of over 60% in size
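Parental KB-3-1 adenocarcinoma cells in phenol-red-free DMEM with 10% FBS were pin-treated with compounds at several concentrations, incubated 72 h at 37 °C, and viability read by CellTiter-Glo luminescence; concentration-effect curves were fitted after normalization.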
MCF10A rerep = A quantitative high throughput screen for small molecules that induce DNA re-replication in MCF 10a normal breast cells; MCF 10A DNA re-replication, Hoechst nuclear intensity, 48 h; Potency, µM (titrated, usually from 46.1 µM), for the others: top-dose activity, positive = re-replication, most hits filed as activators; hit rate 2.9% among 350,000; note: potency is the fitted concentration of half-maximal effect; % of control where 0% means no effect; nearly all actives have a fitted effect of over 50% in size
D3 ag = qHTS of D3 Dopamine Receptor Agonist: qHTS | D(3) dopamine receptor (Homo sapiens), P35462 | D3R DiscoveRx beta-arrestin cells, luminescence, 90 min | AID 652048, 2013 | max activation, % | hit rate 0.58% among 410,000; in the data active = max activation above about 30%; note: 0% is about no effect
Target sequence (P35462 whole entry, looked up): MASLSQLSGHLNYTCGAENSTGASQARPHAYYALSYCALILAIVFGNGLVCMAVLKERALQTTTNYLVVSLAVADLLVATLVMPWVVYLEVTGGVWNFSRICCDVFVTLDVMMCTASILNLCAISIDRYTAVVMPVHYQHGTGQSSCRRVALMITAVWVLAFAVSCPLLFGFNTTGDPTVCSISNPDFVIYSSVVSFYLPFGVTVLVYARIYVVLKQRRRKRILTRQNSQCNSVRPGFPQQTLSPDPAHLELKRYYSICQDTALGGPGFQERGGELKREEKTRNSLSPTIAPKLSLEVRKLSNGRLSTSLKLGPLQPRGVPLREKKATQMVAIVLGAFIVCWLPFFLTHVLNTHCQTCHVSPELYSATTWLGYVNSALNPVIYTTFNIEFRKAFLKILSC
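Agonist mode: compounds and dopamine controls were applied to plated cells for 90 min at 37 degrees C after an overnight attachment at 1500 cells/well. Luminescent read-out followed 30 - 60 minutes at room temperature with DiscoveRx detection reagent.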
KB-V1 MDR tox = qHTS assay for MDR1-selective chemotherapeutics: Primary screen using the drug-selected MDR subline cells KB-V1; KB-V1 MDR cells viability, CellTiter-Glo, 72 h; Potency, µM (titrated, usually from 46.1 µM), usual class: cytotoxic; hit rate 3.4% among 400,000; note: potency is the fitted concentration of half-maximal effect; % is set by controls: 0 for no effect and ±100 for the full control effect; nearly all actives have a fitted effect of over 60% in size
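Cytotoxicity toward P-gp-expressing KB-V1 cells was determined as loss of CellTiter-Glo luminescence after 72 h at 37 degrees C. Compounds were tested in quantitative HTS format across a concentration range, with curves fitted to normalized data.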
SW480 rerep = A quantitative high throughput screen for small molecules that induce DNA re-replication in SW480 colon adenocarcinoma cells. AID 624297, 2012. hit rate 1.8% among 340,000. SW480 DNA re-replication, Hoechst DNA content imaging, 48 h. Potency, µM (titrated, usually from 46.1 µM), for inactives: at the highest dose re-replication activation, actives largely listed as activators; note: potency is the fitted concentration of half-maximal effect; % of control where 0% means no effect; nearly all actives have a fitted effect of over 55% in size
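Per well, 250 cells were exposed to pinned compound for 48 hr. Nuclear DNA was visualised with Hoechst (40 min, 37 C) and total object intensity recorded by fluorescence scanning.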
D3 antag = qHTS of D3 Dopamine Receptor Antagonist: qHTS; D(3) dopamine receptor (Homo sapiens), P35462; D3R cells, DiscoveRx beta-arrestin luminescence, antagonist mode; active compounds read low; max response, negative = inhibition, %; hit rate 2.5% among 360,000; in the data active = max response below about -50%; inconclusive = no clear call, values can overlap the other calls; note: % is set by controls: 0 for no effect and ±100 for the full control effect
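Cells plated overnight at 1500 cells/well, then exposed to library compounds with dopamine controls for 90 minutes at 37 degrees C. DiscoveRx reagent added for 30–60 minutes at room temperature; luminescence read, quantitative HTS format.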
The depositor's hits bear a star; i = inactive; ? = inconclusive; nt = no result given. Most compounds without a hit are left out; they make up all but 8.9% or so of the library. Unless noted, calls come from the whole dose curve; as a rule, active = well fitted curve in the direction sought with a large enough effect; inconclusive = small, poorly fitted or top-dose-only effect, or another doubt; inactive = no such curve, though single readings can be large; an effect the other way counts as inactive or inconclusive.

SMILES | KB-3-1 cytotox | MCF10A rerep | D3 ag | KB-V1 MDR tox | SW480 rerep | D3 antag
CCOc1ccc2c(c1)C(C)=CC(C)(C)N2S(=O)(=O)c1ccc(NC(C)=O)cc1 | 1.6µM* | ? | 1 | 1.3µM* | ? | -9
CC(C)c1ccc(-c2c(C#N)c(N)nc(SCC(=O)N3CCCCCC3)c2C#N)cc1 | i | 15% | 0 | i | 4% | 12
CC(C)n1cc(CN2CCC(C(=O)Nc3ccc(Oc4ccccc4F)cc3)CC2)cn1 | ? | 8% | 0 | i | ? | -61*
Cn1c(NCCc2ccncc2)nc2cc(-c3ccsc3)sc2c1=O | i | nt | 3 | i | nt | 13
COc1ccc2cc(C(c3nnnn3C(C)(C)C)N3CCSCC3)c(=O)[nH]c2c1 (configuration not stated) | i | -2% | -7 | i | 0% | -57*
O=C1CCc2cc([S+](=O)([O-])NC3CCOCC3)ccc2N1 | i | nt | nt | i | nt | nt
O=Cc1ccnc2ccccc12 | i | nt | nt | i | nt | nt
Cn1c(SCC(=O)NCC2CCCO2)nc2c([nH]c3ccccc32)c1=O (configuration not stated) | i | 3% | -10 | ? | -4% | -14
Cc1ccc(NC(=O)CCSc2nc(-c3ccc4c(c3)OCO4)cc(C(F)(F)F)n2)c(C)c1 | ? | nt | 56* | i | nt | nt
O=C(c1ccc(Br)o1)N1CC=C(c2ccccc2)CC1 | nt | 8% | -21 | nt | 17% | 0
O=c1c(N2CCc3ccccc3C2)csc2ccc(Cl)cc12 | i | nt | -18 | i | nt | nt
COc1ccc(/C=N/Nc2nc(C)cc(-c3ccccc3)n2)cc1OC | i | ? | 12 | i | ? | 53
CSc1nc(N(CCO)CCO)c2sc3nc(-c4ccco4)c4c(c3c2n1)CCC4 | i | 15µM* | 2 | i | ? | -7
COC(=O)COc1ccc2occ(C(C)=O)c2c1 | i | 8.2µM* | -8 | i | 16µM* | -105*
OC(CNCC1COc2ccccc2O1)COCc1cccs1 (configuration not stated) | ? | 1% | -30 | 21µM* | -2% | -71*
O=C(NN=Cc1cc(Cl)ccc1[N+](=O)[O-])c1ccco1 | i | 0% | -1 | 15µM* | -4% | -7
Nc1nc(-c2ccc(-n3nncc3-c3ccco3)cc2)cs1 | i | 23µM* | 2 | i | 21% | 0
O=C(Nc1ccc(C2=CN(Cc3ccccc3)CCC2=O)cc1)OCc1ccccc1 | i | -3% | 52* | i | 0% | 31
NC(=O)N/N=C/c1c(Sc2nnnn2-c2ccccc2)nc2ccccn2c1=O | ? | 15µM* | -11 | i | 7.3µM* | -25
O=C1C2CC=CCC2C(=O)N1c1ccc(Cc2ccncc2)cc1 (configuration not stated) | ? | ? | 14 | 16µM* | -8% | -9
CCC(C)NCCCOc1cc(Cl)ccc1Cl (configuration not stated) | i | 1% | -6 | i | -3% | -77*
O=C(Cc1ccccc1F)Nc1ccccc1N1CCCC1 | i | 13% | -3 | i | -4% | 0
O=C(/C=C\c1ccc2c(c1)OCO2)NC1CC(=O)N(c2ccc(F)cc2)C1 (configuration not stated) | nt | nt | 4 | nt | nt | nt
O=C(Nc1ccccc1Br)N1CCN2CCCCC2C1 (configuration not stated) | i | nt | -11 | i | nt | nt
CCn1c(SCC(=O)N(C)C)nc2cc(S(=O)(=O)N3CCCCC3)ccc21 | i | -3% | -9 | 21µM* | -3% | -4
